# According to PubChem BioAssay (NCATS):
# Records with an inconclusive call do not appear. A call without a number means that no potency is given here. The source made the active and inactive calls. Calls come from the whole dose curve; as a rule, active = well fitted cell-killing curve with a large enough effect; inconclusive = small, poorly fitted or top-dose-only effect, or effect the other way; inactive = no such curve, though single readings can be large or run the other way.
# What was measured:
# [1] = Quantitative High-Throughput drug screen in 47 multiple myeloma cell lines against the NCATS MIPE library collection: RPMI8226_ATCC cell viability assay (AID 1919871); note: nearly all actives have a fitted effect of over 30% in size
# Outline: (§1)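 Plated at 500 cells per well, myeloma lines received MIPE 4.0 compounds by pin tool. Following 48 h culture at 37 °C, CellTiter-Glo luminescence gave viability relative to DMSO and media-only controls.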
# [2] = Quantitative High-Throughput drug screen in 47 multiple myeloma cell lines against the NCATS MIPE library collection: OPM2_DSMZ cell viability assay (AID 1919872); note: nearly all actives have a fitted effect of over 30% in size
# Outline: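 CellTiter-Glo luminescence (ATP) after 48 h compound exposure, 37C/5% CO2; 500 cells/well; MIPE 4.0 approved/investigational drugs pinned in; DMSO = 100%, media only = 0% viability.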
# [3] = Quantitative High-Throughput drug screen in 47 multiple myeloma cell lines against the NCATS MIPE library collection: KMS11_JCRBsus cell viability assay (AID 1919873); note: nearly all actives have a fitted effect of over 50% in size
# Outline: as §1
# [4] = Quantitative High-Throughput drug screen in 47 multiple myeloma cell lines against the NCATS MIPE library collection: KMS28BM_JCRB cell viability assay (AID 1919874); note: nearly all actives have a fitted effect of over 35% in size
# Outline: as §1
# Potency is the fitted concentration of half-maximal effect.
Compound,Potency [1],Potency [2],Potency [3],Potency [4]
O=C(C1CC1)N1CC[C@@H](Cn2c(-c3ccc(-c4ccc5occc5c4)cc3)nc3cnccc32)C1,inactive,20.9 µM (active),–,–
CCc1cc(Nc2nccc(-c3c(-c4ccc(OC)c(C(=O)Nc5c(F)cccc5F)c4)nc4ccccn34)n2)c(OC)cc1N1CCC(N2CCN(S(C)(=O)=O)CC2)CC1,20.9 µM (active),–,–,–
CCCCNc1cc(C(=O)O)cc(S(N)(=O)=O)c1Oc1ccccc1,inactive,inactive,–,–
CCOC(=O)N[C@@H]1CC[C@@H]2[C@@H](C1)C[C@H]1C(=O)O[C@H](C)[C@H]1[C@@H]2C=Cc1ccc(-c2cccc(F)c2)cn1,18.7 µM (active),inactive,–,–
CC(C)NCC(O)COc1ccc(COCCOC(C)C)cc1 (stereo unspecified),inactive,inactive,–,–
Cc1ccccc1C(C(=O)NC1CCCC1)N(C(=O)Cn1cnc2ccccc21)c1cccc(F)c1 (stereo unspecified),3.72 µM (active),–,–,–
Nc1ccc(S(=O)(=O)Nc2ccnn2-c2ccccc2)cc1,inactive,inactive,–,–
CN(C)c1ccc(Nc2nc(N)n(C(=O)c3c(F)cccc3F)n2)cc1,inactive,–,–,–
CCN(CC)CCCC(C)Nc1ccnc2cc(Cl)ccc12 (stereo unspecified),inactive,inactive,–,–
CCCCCCCc1ccc(CCc2cccc(O)c2C(=O)O)cc1,16.6 µM (active),inactive,inactive,–
OC[C@H](Cc1ccccc1)Nc1nc(Oc2ccc3c(c2)CCC3)nc2c1ncn2Cc1ccc(-c2ccccc2)cc1,inactive,inactive,–,–
COc1ccccc1-c1cccc(-c2c(O)c3cc(C#N)c(Cl)cc3[nH]c2=O)c1,inactive,inactive,–,–
CC1(C)SCCN(S(=O)(=O)c2ccc(OCC#CCO)cc2)[C@@H]1C(=O)NO,inactive,inactive,–,–
CC(C)OC(=O)C1=CN(C(=O)c2ccc(F)c(F)c2)CC(C)(C)c2c1[nH]c1ccccc21,inactive,inactive,inactive,–
Cc1cc(Nc2nc(N[C@@H](C)c3ncc(F)cn3)ncc2Cl)n[nH]1,11.8 µM (active),–,–,–
Fc1ccc(Cl)cc1-c1nc(Nc2ccncc2)c2nccnc2n1,inactive,inactive,–,–
COc1ccc(-c2oc3cc(OC)ccc3c2C(=O)c2ccc(C#N)cc2)cc1,inactive,inactive,inactive,–
Cc1c(CN2CCN(C(=O)C(C)C)CC2)sc2c(N3CCOCC3)nc(-c3cnc(N)nc3)nc12,0.0296 µM (active),0.118 µM (active),–,–
CCOc1cc(N2CCC(O)CC2)ccc1Nc1ncc2c(n1)N(C)c1ccccc1C(=O)N2C,20.9 µM (active),13.2 µM (active),3.32 µM (active),–
CC(C)(C)NCC(O)c1ccc(O)c(CO)c1 (stereo unspecified),inactive,inactive,–,–

Compound,Potency [1],Potency [2],Potency [3],Potency [4]
Cc1cc(SCc2sc(-c3ccc(C(F)(F)F)cc3)nc2C)ccc1OCC(=O)O,14.8 µM (active),inactive,–,–
O=C(O)CCc1ccc(NCc2cccc(Oc3ccccc3)c2)cc1,inactive,inactive,inactive,–
CS(=O)(=O)c1ccc(C(=O)Nc2ccc(Cl)c(-c3ccccn3)c2)c(Cl)c1,inactive,inactive,inactive,–
COc1ccc(COc2cc3oc(=O)c4cc(C(C)O)ccc4c3cc2OC)cc1 (stereo unspecified),20.9 µM (active),–,–,–
CNCc1ccc(-c2[nH]c3cc(F)cc4c3c2CCNC4=O)cc1,inactive,inactive,–,–
COc1ccc(CCN2CCN(CCCc3ccccc3)CC2)cc1OC,inactive,–,–,–
c1ccc(-c2nn3c(c2-c2ccnc4cc(OCCN5CCOCC5)ccc24)CCC3)nc1,20.9 µM (active),–,–,–
O=NN(CCCl)C(=O)NCCCl,inactive,inactive,–,–
COc1cc(F)c(F)c(Nc2ccc(I)cc2F)c1NS(=O)(=O)C1(C[C@H](O)CO)CC1,10.5 µM (active),inactive,16.6 µM (active),–
CCC(C)n1ncn(-c2ccc(N3CCN(c4ccc(OC[C@H]5CO[C@](Cn6cncn6)(c6ccc(Cl)cc6Cl)O5)cc4)CC3)cc2)c1=O (stereo partly specified),3.32 µM (active),4.69 µM (active),1.32 µM (active),–
Cc1cc(-c2ccc(CC(=O)Nc3ccc(-c4cccnc4)cc3)cc2)ccn1,5.9 µM (active),inactive,20.9 µM (active),–
Cn1c(=O)c(F)c(Nc2ccc(I)cc2F)c2c(=O)n(C[C@@H](O)CO)cnc21,inactive,–,–,–
CCn1cc(C(=O)O)c(=O)c2cc(F)c(N3CCNC(C)C3)c(F)c21 (stereo unspecified),inactive,inactive,inactive,inactive
NS(=O)(=O)c1cc2c(cc1Cl)NC=NS2(=O)=O,inactive,inactive,–,inactive
O=c1[nH]cnc2[nH]ncc12,inactive,–,inactive,–
Cc1[nH]c(=O)c(C#N)cc1-c1ccc2nccn2c1,inactive,inactive,inactive,inactive
COc1cccc2cc(-c3nc(C4CCC(C(=O)O)CC4)n4ncnc(N)c34)[nH]c12 (stereo unspecified),0.59 µM (active),2.96 µM (active),0.132 µM (active),1.48 µM (active)
CC(C[N+](C)(C)C)OC(N)=O (stereo unspecified),inactive,–,–,inactive
CS(=O)(=O)c1cccc(CNc2nc(Nc3ccc4c(c3)CCC(=O)N4)ncc2C(F)(F)F)c1,18.7 µM (active),20.9 µM (active),8.33 µM (active),16.6 µM (active)
CC1(C)CNc2cc(NC(=O)c3cccnc3NCc3ccncc3)ccc21,18.7 µM (active),–,20.9 µM (active),inactive
